# Shiga inhibitor: A qHTS for Small Molecule Inhibitors of Shiga Toxin. Vero cells, Shiga toxin protein synthesis inhibition reporter. inhibition, % at 38.7 µM. 290,000 tested, 9.2% active. AID 2315, 2010; in the data active = inhibition mostly above about 28%, no sharp cut-off; inactive = mostly below about 43%
# Cycloheximide cs: Cycloheximide Counterscreen for Small Molecule Inhibitors of Shiga Toxin; cell reporter, cycloheximide protein synthesis inhibition counterscreen; max response, %; 300,000 tested, 12% active; in the data active = max response mostly above about 13%, no sharp cut-off; inactive = mostly below about 14%; also: read at 38.3 µM for the half of the compounds with a filed dose
# AmpC no deterg: qHTS Inhibitors of AmpC Beta-Lactamase (assay without detergent); AmpC nitrocefin hydrolysis, absorbance 480 nm, 0.0001% Triton; Potency, µM (series often up to 57.1 µM), most hits filed as inhibitors; 330,000 tested, 0.52% active; also: nearly all actives have a fitted effect of over 20% in size
# Target sequence (P00811 whole entry, looked up): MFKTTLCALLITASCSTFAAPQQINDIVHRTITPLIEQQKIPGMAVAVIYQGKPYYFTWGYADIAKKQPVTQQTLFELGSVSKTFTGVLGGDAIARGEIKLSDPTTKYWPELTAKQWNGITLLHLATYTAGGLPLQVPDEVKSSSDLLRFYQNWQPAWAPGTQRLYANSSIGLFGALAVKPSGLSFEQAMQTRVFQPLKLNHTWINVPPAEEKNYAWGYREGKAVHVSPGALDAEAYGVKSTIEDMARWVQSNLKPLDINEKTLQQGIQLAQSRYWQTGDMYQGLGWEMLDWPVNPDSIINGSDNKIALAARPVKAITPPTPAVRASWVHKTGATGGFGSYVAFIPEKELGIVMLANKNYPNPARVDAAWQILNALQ
#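 20 mM phosphate pH 7.0 + 0.01% (detergent screen) or 0.0001% Triton X-100; 5.3 nM AmpC reagent; cpd preinc 15 min RT; nitrocefin (800 uM stock) to start; A480 q20 s × 4 min; Activity was normalised to no-enzyme and no-compound control wells.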
# SARS PLpro yeast: qHTS of Yeast-based Assay for SARS-CoV PLP | S. cerevisiae expressing SARS-CoV PLpro, growth rescue | Potency, µM (series often up to 32.9 µM), usual class: activators | 330,000 tested, 0.19% active | AID 485353, 2010; calls by dose curve; also: nearly all actives have a fitted effect of over 55% in size
# AmpC detergent: qHTS Inhibitors of AmpC Beta-Lactamase (assay with detergent); Potency, µM (doses to about 114 µM), most hits filed as inhibitors; 370,000 tested, 0.041% active; P00811; AmpC hydrolysis of nitrocefin, absorbance 480 nm, 0.01% Triton; also: nearly all actives have a fitted effect of over 25% in size
#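 AmpC (5.3 nM in the dispensed reagent) in 20 mM phosphate pH 7.0 with 0.01% (detergent screen) or 0.0001% Triton X-100 was preincubated with compounds for 15 min at room temperature. Nitrocefin was then added from an 800 uM solution, and hydrolysis was followed at 480 nm.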
# AMA1-RON2 inh: qHTS for Inhibitors of AMA1-RON; Towards Development of Antimalarial Drug Lead: Primary Screen; Plasmodium falciparum AMA1 (3D7) - RON2 peptide interaction; AlphaScreen AMA1-biotinylated RON2 peptide binding; Potency, µM (highest dose often 58.2 µM), most hits filed as inhibitors; 360,000 tested, 0.2% active; also: nearly all actives have a fitted effect of over 45% in size
#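 AMA1 (3D7) with his tag at 25 nM final met compounds first, then biotinylated RON2 peptide at 25 nM; detection used donor plus acceptor beads, 10 µg/mL apiece, read by AlphaScreen after 30 min at room temperature.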
# Numbers stand for hits; 0 = inactive; ? = inconclusive; - = no result shown; + = active, no number; [ ] = remark or other dose. Only a selection was taken, and hits are over-represented in it overall. Unless noted, calls follow the shape of the dose curve; as a rule, active = well fitted curve in the direction sought with a large enough effect; inconclusive = small, poorly fitted or top-dose-only effect, or another doubt; inactive = no such curve, though single readings can be large; an effect the other way counts as inactive or inconclusive.
SMILES,Shiga inhibitor,Cycloheximide cs,AmpC no deterg,SARS PLpro yeast,AmpC detergent,AMA1-RON2 inh
O=C1c2ccc3c4c(ccc(c24)C(=O)N1CCCCO)C(=O)N(CCCCO)C3=O,72,34,0,0,0,0
O=C(CCNC(=O)c1ccc([N+](=O)[O-])cc1)Nc1cccc(S(=O)(=O)N2CCCCCC2)c1,-,-,0,0,0,0
Cc1ccc(Nc2cc(C)c3ccc(O)cc3n2)cc1C,83,43,0,0,0,0
O=C(NC1=NCCS1)c1cc(-c2ccc(-c3ccccc3)cc2)nc2ccccc12,0,24,0,0,?,0
COC(=O)c1cc(C(=O)OCC(=O)N2c3ccccc3NC(=O)C2(C)C)cc([N+](=O)[O-])c1,0,0,0,0,?,0
Oc1ccc(Br)cc1C1C=C(c2ccc3c(c2)OCO3)NC(c2ccc(F)c(Br)c2)N1 (stereo not given),93.2,54.5,-,-,-,-
CCCOc1ccccc1NC(=O)c1ccc([N+](=O)[O-])cc1,0,0,0,0,0,0
COc1ccc(CNc2ccc(N3CCOCC3)cc2)cc1,0,21.8,0,0,0,?
Cc1ccccc1OCC(=O)N/N=C/c1ccccn1,35,0,0,0,0,0
Cc1cccc(C)c1NC(=O)c1cnn(-c2ccccc2)c1C,0,0,0,0,0,0
CC(=O)c1ccc(NC(=O)CNCc2cccs2)cc1,52,54,0,0,0,0
CN(C(=O)c1ccccc1C(=O)OCC(=O)NCc1cccs1)C1CCCCC1,0,0,0,0,0,0
Brc1ccc(N=Cc2ccccn2)cc1,54.4,22.1,0,0,?,0
CCOc1ccc(-n2ccnc2SCC(=O)Nc2cc(C)ccc2C)cc1,-,-,-,-,0,-
COc1ccc(CNC(=O)c2cc(-c3ccc(C)cc3)nc3n[nH]c(-c4ccc(Br)cc4)c23)cc1,-,-,-,-,0,-
Clc1cccc(Nc2nc(-c3cccnc3)cs2)c1,90.9,40.3,0,0,0,0
CCOC(=O)CN1N=C(/C=C/c2ccc(C(C)C)cc2)CCC1=O,0,35,0,0,0,0
O=C1CSC(c2cccc([N+](=O)[O-])c2)N1c1c(F)cccc1F (stereo not given),0,0,0,0,0,0
N=C(c1ccc([N+](=O)[O-])cc1)N1CCCCC1,0,0,0,0,0,0
C/C(=N\N)c1c(-c2ccccc2)c2cc(C)ccc2[nH]c1=O,0,0,0,0,0,0
COc1ccccc1OCCNC(=O)c1ccc(Br)cc1,62,36,0,0,0,0
Cc1cc(C)c2c(NC(=S)NC(=O)c3ccccc3)nn(C)c2n1,0,0,0,0,?,0
Cc1cc(Cl)ccc1N(CC(=O)NCCSCc1ccco1)S(C)(=O)=O,0,0,0,0,0,0
Cc1nc(C)c(/C(O)=C/c2nc3ccccc3oc2=O)s1,0,21.8,0,0,0,0
C/C(=N\NC(=O)c1cc(C(C)C)[nH]n1)c1ccco1,138.3,66.7,0,0,0,0
SMILES,Shiga inhibitor,Cycloheximide cs,AmpC no deterg,SARS PLpro yeast,AmpC detergent,AMA1-RON2 inh
CC1CCCN(c2ncnc3c2cnn3-c2ccc(Cl)cc2)C1 (stereo not given),59.5,61.8,0,0,0,0
CCOC(=O)C1CCCN(c2c(N3CCN(C4CCCCC4)CC3)c(=O)c2=O)C1 (stereo not given),0,0,0,0,0,0
O=c1c(-c2ccc3c(c2)OCCO3)coc2c(CN3CCOCC3)c(O)ccc12,33,39,0,0,0,0
Cc1cc(S(=O)(=O)Cc2noc(-c3c(C)noc3C)n2)c(C)cc1Cl,0,0,0,0,0,0
Nc1cccc2c1C(=O)N(CCOc1ccccc1F)C2=O,46,19,0,0,0,0
Cc1cccc2nc(CSc3nc4ccccc4o3)cn12,+,49.3,0,0,0,0
O=C(Nc1nc(-c2cccs2)cs1)c1ccc(Cl)cc1,0,0,28µM,0,0,0
Cc1cc[n+](-c2[nH]c(=O)sc2/C=N/N=C(\[O-])c2ccccc2)cc1C,74,39,0,0,0,0
O=c1cc(-c2cccc([N+](=O)[O-])c2)[nH][nH]1,0,0,0,0,0,0
C/C(CC(=O)Nc1ccc(N(C)C)cc1)=N\NC(=O)c1ccc([N+](=O)[O-])cc1Cl,0,0,0,0,0,0
COc1ccc2ccccc2c1/C=N\NC(=O)c1ccc(C)s1,0,0,11.2µM,0,0,0
